According to the supplement of paper PMC6555819:

Columns and labels:
Experiment in all cases: PBM binding z-score (relative to random genomic background probes); higher = stronger binding; sequences stand for … in GC…GCGATTGACAGCGTAGAATGAAGG
[1] = tested on: FXR:RXRa (NR concentration 270 nM, RXRa partner concentration 90 nM)
Procedure, shortened: (§1)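 Ligand-free nuclear receptor dimers were applied to custom Agilent 4×180K protein-binding microarrays whose double-stranded probes carried direct-repeat seeds, single-nucleotide variants, half-site ablations and random human genomic background sequences in 34-nt variable regions. Incubation lasted 1 h. Binding z-scores were computed against the random background probes from regression-normalized fluorescence.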

[2] = tested on: LXRa:RXRa (NR concentration 270 nM, RXRa partner concentration 90 nM)
Procedure, shortened: as §1

[3] = tested on: LXRa homodimer (NR concentration 270 nM)
Procedure, shortened: as §1

[4] = tested on: LXRb:RXRa (NR concentration 270 nM, RXRa partner concentration 90 nM)
Procedure, shortened: as §1

[5] = tested on: LXRb homodimer (NR concentration 270 nM)
Procedure, shortened: as §1

[6] = tested on: PPARa:RXRa (NR concentration 270 nM, RXRa partner concentration 90 nM)
Procedure, shortened: as §1

[7] = tested on: PPARg:RXRa (NR concentration 180 nM, RXRa partner concentration 90 nM)
Procedure, shortened: as §1

[8] = tested on: PPARg:RXRa 270nM:90nM, anti-RXR (NR concentration 270 nM, RXRa partner concentration 90 nM)
Procedure, shortened: as §1

[9] = tested on: PPARg:RXRa 30nM:10nM, anti-RXR (NR concentration 30 nM, RXRa partner concentration 10 nM)
Procedure, shortened: as §1

[10] = tested on: PPARg:RXRa 90nM:30nM, anti-RXR (NR concentration 90 nM, RXRa partner concentration 30 nM)
Procedure, shortened: as §1

[11] = tested on: PPARg:RXRa DBDmut IVT, anti-RXR (DBD mutation: RXRa K156A/R161A, NR concentration 270 nM, RXRa partner concentration 90 nM)
Procedure, shortened: as §1

[12] = tested on: PPARg:RXRa IVT, anti-PPARg (NR concentration 270 nM, RXRa partner concentration 90 nM)
Procedure, shortened: as §1

[13] = tested on: PPARg DBDmut:RXRa IVT, anti-PPARg (DBD mutation: PPARg1 K132A/R137A, NR concentration 270 nM, RXRa partner concentration 90 nM)
Procedure, shortened: as §1

[14] = tested on: PPARg DBDmut IVT, anti-PPARg (DBD mutation: PPARg1 K132A/R137A, NR concentration 270 nM)
Procedure, shortened: as §1

[15] = tested on: PPARg homodimer (NR concentration 180 nM)
Procedure, shortened: as §1

[16] = tested on: PXR:RXRa (NR concentration 270 nM, RXRa partner concentration 90 nM)
Procedure, shortened: as §1

[17] = tested on: PXR homodimer (NR concentration 270 nM)
Procedure, shortened: as §1

[18] = tested on: RARa:RXR (NR concentration 270 nM, RXRa partner concentration 90 nM)
Procedure, shortened: as §1

[19] = tested on: RARa homodimer (NR concentration 270 nM)
Procedure, shortened: as §1

[20] = tested on: RARb:RXRa (NR concentration 270 nM, RXRa partner concentration 90 nM)
Procedure, shortened: as §1

Row | Sequence | PBM binding z-score [1] | PBM binding z-score [2] | PBM binding z-score [3] | PBM binding z-score [4] | PBM binding z-score [5] | PBM binding z-score [6] | PBM binding z-score [7] | PBM binding z-score [8] | PBM binding z-score [9] | PBM binding z-score [10] | PBM binding z-score [11] | PBM binding z-score [12] | PBM binding z-score [13] | PBM binding z-score [14] | PBM binding z-score [15] | PBM binding z-score [16] | PBM binding z-score [17] | PBM binding z-score [18] | PBM binding z-score [19] | PBM binding z-score [20]
1 | TCTATTAGTGGATTAGGGCAACCGAAACAGCGGA | 0.803 | 0.521 | 0.262 | 0.532 | 0.78 | 0.571 | 0.412 | 1.68 | 3.07 | 2.64 | 2.45 | 2.24 | 0.96 | 1.11 | 1.27 | 0.235 | 0.482 | 0.458 | 1.39 | 0.682
2 | CGTCAAAGTTCAACTTAGGTAACGTAAAGCACGC | 7.46 | 6.58 | 4.88 | 4.63 | 2.58 | 5.35 | 5.28 | 5.78 | 2.4 | 4.66 | -0.00853 | 2.1 | 0.537 | 0.683 | 4.03 | 5.5 | 4.07 | 4.61 | 2.1 | 5.38
3 | CGTACAGGGTCAGCTAGGCCAGAGTAGGGACGGC | 5.16 | 2.66 | -0.281 | 1.94 | -0.514 | 4.22 | 3.14 | 3.3 | 0.448 | 1.84 | 1.75 | 2.64 | 0.166 | -0.287 | 1.47 | 2.28 | -0.805 | 3.32 | -0.147 | 4.16
4 | CCTCGCAGGACAACAGGAGGTCAGAGCTGCCAGA | 0.787 | 1.63 | 1.92 | 1.05 | -0.469 | 1.73 | 0.326 | -0.0198 | -0.833 | -0.445 | -0.0217 | 0.0775 | -0.749 | -0.93 | 1.52 | 1.89 | 0.261 | 2.26 | -0.0612 | 2.28
5 | TCGAGTAGTTTACCAATGGGGCATTCAGCTTTCT | -0.0204 | -0.0341 | -0.552 | 0.423 | -0.375 | -0.115 | -0.798 | 0.325 | 0.821 | 0.499 | 0.933 | -0.146 | -0.382 | 0.0492 | -0.418 | -0.0619 | -0.235 | 0.338 | -0.982 | 0.0508
6 | ATCTCTAGGTAAAGATAATTCAGTGAATGCAAAT | 0.311 | 0.4 | 0.217 | 0.485 | 0.372 | 0.312 | 0.908 | 0.48 | 0.443 | 0.348 | 2.32 | 1.93 | 1.06 | 1.29 | 0.141 | 0.14 | 0.504 | 0.441 | 1.38 | -0.0226
7 | CTCGAAAGGTCGTGCTCAGGTGAGTGTACCAAAC | 5.56 | 4.02 | 0.294 | 3.22 | 0.22 | 4.73 | 2.35 | 4.01 | 1.05 | 2.56 | 1.29 | 1.94 | -0.0151 | 0.438 | 1.83 | 3.52 | 0.0812 | 4.32 | 0.202 | 4.01
8 | AGAATGAGGATATTAAGATCAGGGAATTGCGGTC | -0.251 | -0.424 | 0.0165 | -0.53 | -0.355 | -0.323 | 0.311 | -0.0295 | -0.0325 | -0.182 | -0.168 | 0.03 | 0.947 | 0.486 | -0.141 | -0.209 | 0.0307 | -0.171 | 0.578 | -0.259
9 | CCTACTGGGGCAAAGGTTACCATACTCAGTACGA | 1.74 | 1.84 | 0.187 | 2.41 | -0.355 | 6.15 | 12.1 | 10 | 12.4 | 12.2 | 5.92 | 7.16 | 3.64 | 1.43 | 4.58 | 2.6 | -0.144 | 4.19 | -0.0268 | 2.6
10 | AGAACGAGGGCAATGAGGTGATAGCACGGGTGGC | 0.341 | 0.494 | -0.43 | -0.215 | -0.118 | 1.72 | 1.75 | 1.46 | -0.142 | 0.347 | 3.36 | 3.33 | 0.776 | 0.448 | 0.588 | 1.06 | 0.905 | 0.818 | 0.144 | 2.13
11 | CCTACTGGGCCAAATGTCATTGATTCCAATGCTC | 0.068 | -0.00295 | -0.00298 | 0.307 | -0.155 | 3.42 | 7 | 7.26 | 6.52 | 7.54 | 4.77 | 4.36 | 0.17 | 0.471 | 0.28 | -0.184 | -0.329 | 0.0171 | -0.233 | 0.654
12 | ATATGTAGGTTAGCTGGGGTCATTCAAACTAGGC | 5.07 | 5.84 | 3.67 | 5.17 | 1.92 | 5.21 | 5.74 | 5.36 | 2.92 | 4.91 | 7 | 6.34 | 2.93 | 1.75 | 3.19 | 6.37 | 4.83 | 5.84 | 1.69 | 3.18
13 | CCTACTGGGCCCCGAAAGGTCATTGATTCAGTGA | 3.17 | 4.07 | 4.02 | 3.98 | 0.0468 | 3.93 | 1.14 | 2.68 | 0.29 | 1.58 | 0.503 | 2.11 | -1.53 | -0.961 | 2.6 | 4.66 | 1.26 | 5.15 | 1.3 | 3.6
14 | TAGAGTAGGTTAGGGGCATTCAGAATGGCGTCGA | 0.854 | 0.929 | 0.289 | 1.66 | 2.45 | 2.24 | 2.29 | 3.01 | 1.48 | 2.6 | 2.77 | 3.28 | 1.38 | 0.566 | 1.85 | 1.08 | 1.72 | 0.913 | 1.66 | 1.81
